# Test results published in ChEMBL document CHEMBL1961873, “Compounds: GSK PKIS; Assays: Nanosyn kinase panel” (2012).
# Target: Tyrosine-protein kinase Lck (Homo sapiens) (UniProt P06239);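 further: reported Lck percent inhibition is a mean value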
# Conditions: at 1 µM
# Chain of Tyrosine-protein kinase Lck (Homo sapiens) (P06239 2-509 limits assumed): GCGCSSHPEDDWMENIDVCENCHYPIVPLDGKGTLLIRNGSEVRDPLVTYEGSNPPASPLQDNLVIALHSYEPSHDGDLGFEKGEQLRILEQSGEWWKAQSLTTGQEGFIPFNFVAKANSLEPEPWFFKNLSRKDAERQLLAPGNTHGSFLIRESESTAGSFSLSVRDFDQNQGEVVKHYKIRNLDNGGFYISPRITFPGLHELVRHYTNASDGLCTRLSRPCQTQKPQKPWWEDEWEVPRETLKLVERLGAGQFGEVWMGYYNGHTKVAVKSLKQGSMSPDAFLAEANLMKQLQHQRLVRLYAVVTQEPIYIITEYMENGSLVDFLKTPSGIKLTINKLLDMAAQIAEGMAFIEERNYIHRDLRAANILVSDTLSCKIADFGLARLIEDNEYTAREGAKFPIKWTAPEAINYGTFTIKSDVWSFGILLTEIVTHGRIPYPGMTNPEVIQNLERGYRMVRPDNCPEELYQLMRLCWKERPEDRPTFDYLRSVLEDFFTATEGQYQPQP
row,Compound,inhibition [%]
1,COc1cccc(-n2ncc3c(N/N=C/c4ccc(C)cc4)ncnc32)c1,21.3
2,COc1cc2ncnc(Nc3ccc4c(cnn4Cc4ccccc4)c3)c2cc1OC,61.1
3,Cc1ccc(NC(=O)CC2CC2)cc1-c1ccc(C(=O)NCC2CC2)cc1,3.82
4,COc1ccc2ncnc(Nc3ccc(OCc4ccccc4)cc3)c2c1,7.05
5,Nc1nccc(-c2c(-c3ccc(F)cc3)ncn2CCCN2CCOCC2)n1,7.4
6,CN(C)C(=O)O[C@@H]1CN[C@@H](C#Cc2cc3ncnc(Nc4ccc(OCc5cccc(F)c5)c(Cl)c4)c3s2)C1,5.66
7,Cc1cc(O)cc(C)c1/C=C/c1cncc(C(=O)N(C)C)c1,8.38
8,Cc1cc(-c2ccccn2)cc(C)c1/C=C/c1cncc(-c2nn[nH]n2)c1,12.1
9,CN(C)C(=O)O[C@H]1CN[C@H](C#Cc2cc3ncnc(Nc4ccc(OCc5cccc(F)c5)c(Cl)c4)c3s2)C1,3.02
10,Oc1cccc(-c2nc(-c3ccccc3)[nH]c2-c2ccncc2)c1,17.7
11,c1ccc(Cc2nc3ccc(Nc4ncnc5ccccc45)cc3[nH]2)cc1,9.45
12,CCn1c(-c2nonc2N)nc2ccc(F)cc21,2.85
13,Cc1ccc2c(-c3ccnc(Nc4ccc5c(c4)OCCO5)n3)c(-c3ccc(C(F)(F)F)cc3)nn2n1,8.08
14,N#Cc1c(NC(=O)c2ccccc2F)sc2c1CCCC2,4.08
15,CCOc1nccc2c1nc(-c1nonc1N)n2CC,3.61
16,Nc1ccc(C#Cc2cncnc2Nc2ccc(OCc3cccc(F)c3)c(Cl)c2)cc1,4.92
17,Cc1nc(-c2ccccc2)n2nc(NCCCN3CCOCC3)ncc12,5.01

row,Compound,inhibition [%]
1,CN(c1ccc(NC(=O)Nc2ccc(OC(F)(F)F)cc2)cc1)c1ccnc(Nc2cccc(S(N)(=O)=O)c2)n1,80.1
2,COc1ccc(-c2nn3ncccc3c2-c2ccnc(Nc3cccc(C(F)(F)F)c3)n2)cc1,20.3
3,COC(=O)c1ccc2c(c1)C(=Cc1cc(Br)c(O)c(Br)c1)C(=O)N2,15.3
4,Cc1ccc2c(-c3ccnc(Nc4cccc(C(F)(F)F)c4)n3)c(-c3ccccc3)nn2n1,42
5,NS(=O)(=O)c1ccc(Nc2cc(-c3cccc(O)c3)n[nH]2)cc1,4.8
6,COc1cc(/C=N/Nc2ncnc3c2cnn3C(C)C)ccc1O,52.8
7,Cc1ccc2c(c1)/C(=N/Nc1ccc(S(N)(=O)=O)cc1)C(=O)N2,3.66
8,OCc1ccc(-c2nc(-c3ccccn3)c(-c3ccc4c(c3)OCO4)[nH]2)cc1,6.53
9,CC(C)c1ccc(Nc2nccc(-c3cnn4ncccc34)n2)cc1,3.47
10,O=S(=O)(CCOCc1ccc(-c2ccc3ncnc(Nc4ccc(OCc5cccc(F)c5)c(Cl)c4)c3c2)o1)c1ccccc1,3.4
11,O=C1Nc2ccccc2/C1=C/Nc1ccc2[nH]c(=O)[nH]c2c1,11.9
12,CCCN1CCCC(c2ccc(Nc3nc(Nc4cc(F)ccc4C(N)=O)c4cc[nH]c4n3)c(OC)c2)C1 (stereo unspecified),6.22
13,CN(C)c1cc2c(Nc3ccc4c(cnn4Cc4ccccc4)c3)ncnc2cn1,22.6
14,CCS(=O)(=O)c1ccc(OC)c(Nc2nccc(N(C)c3ccc4c(C)n[nH]c4c3)n2)c1,60.2
15,CCn1c(-c2nonc2N)nc2c(C#CC(C)(C)O)nc(OCCNC)cc21,2.44
16,COc1cc(Nc2nccc(-c3cnn4ncccc34)n2)cc(OC)c1,19.2

# Target: Leukocyte tyrosine kinase receptor (Homo sapiens) (UniProt P29376)
# Conditions: at 0.1 µM
# Chain of Leukocyte tyrosine kinase receptor (Homo sapiens) (P29376 whole entry): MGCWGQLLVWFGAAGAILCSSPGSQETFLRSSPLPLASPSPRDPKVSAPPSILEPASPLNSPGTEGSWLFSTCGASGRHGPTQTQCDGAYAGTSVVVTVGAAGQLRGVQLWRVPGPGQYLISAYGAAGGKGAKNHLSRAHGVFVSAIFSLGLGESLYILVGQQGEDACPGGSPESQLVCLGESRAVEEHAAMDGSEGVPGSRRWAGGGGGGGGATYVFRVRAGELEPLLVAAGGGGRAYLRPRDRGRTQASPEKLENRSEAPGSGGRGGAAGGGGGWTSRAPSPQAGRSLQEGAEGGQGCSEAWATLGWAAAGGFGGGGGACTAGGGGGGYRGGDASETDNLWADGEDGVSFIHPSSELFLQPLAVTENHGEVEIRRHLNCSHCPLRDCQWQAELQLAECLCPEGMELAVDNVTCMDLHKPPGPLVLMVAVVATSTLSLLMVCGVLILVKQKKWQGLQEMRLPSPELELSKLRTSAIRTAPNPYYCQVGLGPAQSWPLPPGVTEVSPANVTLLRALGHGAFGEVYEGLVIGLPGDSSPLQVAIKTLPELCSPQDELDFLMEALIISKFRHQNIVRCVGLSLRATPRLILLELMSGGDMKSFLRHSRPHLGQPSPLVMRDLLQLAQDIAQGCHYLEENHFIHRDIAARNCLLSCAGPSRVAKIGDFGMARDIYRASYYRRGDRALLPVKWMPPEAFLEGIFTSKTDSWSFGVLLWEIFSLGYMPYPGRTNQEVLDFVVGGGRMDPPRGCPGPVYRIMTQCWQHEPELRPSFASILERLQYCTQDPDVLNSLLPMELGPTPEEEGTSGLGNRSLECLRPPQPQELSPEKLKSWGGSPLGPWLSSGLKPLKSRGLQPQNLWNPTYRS
row,Compound,inhibition [%]
1,COc1cccc(-n2ncc3c(N/N=C/c4ccc(C)cc4)ncnc32)c1,4.23
2,COc1cc2ncnc(Nc3ccc4c(cnn4Cc4ccccc4)c3)c2cc1OC,2.67
3,Cc1ccc(NC(=O)CC2CC2)cc1-c1ccc(C(=O)NCC2CC2)cc1,4.18
4,COc1ccc2ncnc(Nc3ccc(OCc4ccccc4)cc3)c2c1,2.27
5,Nc1nccc(-c2c(-c3ccc(F)cc3)ncn2CCCN2CCOCC2)n1,2.33
6,CN(C)C(=O)O[C@@H]1CN[C@@H](C#Cc2cc3ncnc(Nc4ccc(OCc5cccc(F)c5)c(Cl)c4)c3s2)C1,0.9
7,Cc1cc(O)cc(C)c1/C=C/c1cncc(C(=O)N(C)C)c1,2.93
8,Cc1cc(-c2ccccn2)cc(C)c1/C=C/c1cncc(-c2nn[nH]n2)c1,4.42
9,CN(C)C(=O)O[C@H]1CN[C@H](C#Cc2cc3ncnc(Nc4ccc(OCc5cccc(F)c5)c(Cl)c4)c3s2)C1,1.7
10,Oc1cccc(-c2nc(-c3ccccc3)[nH]c2-c2ccncc2)c1,3.98
11,c1ccc(Cc2nc3ccc(Nc4ncnc5ccccc45)cc3[nH]2)cc1,2.98
12,CCn1c(-c2nonc2N)nc2ccc(F)cc21,3.51
13,Cc1ccc2c(-c3ccnc(Nc4ccc5c(c4)OCCO5)n3)c(-c3ccc(C(F)(F)F)cc3)nn2n1,0.85
14,N#Cc1c(NC(=O)c2ccccc2F)sc2c1CCCC2,-1.29
15,CCOc1nccc2c1nc(-c1nonc1N)n2CC,1.89
16,Nc1ccc(C#Cc2cncnc2Nc2ccc(OCc3cccc(F)c3)c(Cl)c2)cc1,3.5
17,Cc1nc(-c2ccccc2)n2nc(NCCCN3CCOCC3)ncc12,2.89

row,Compound,inhibition [%]
1,CN(c1ccc(NC(=O)Nc2ccc(OC(F)(F)F)cc2)cc1)c1ccnc(Nc2cccc(S(N)(=O)=O)c2)n1,2.69
2,COc1ccc(-c2nn3ncccc3c2-c2ccnc(Nc3cccc(C(F)(F)F)c3)n2)cc1,2.17
3,COC(=O)c1ccc2c(c1)C(=Cc1cc(Br)c(O)c(Br)c1)C(=O)N2,6.76
4,Cc1ccc2c(-c3ccnc(Nc4cccc(C(F)(F)F)c4)n3)c(-c3ccccc3)nn2n1,4.14
5,NS(=O)(=O)c1ccc(Nc2cc(-c3cccc(O)c3)n[nH]2)cc1,2.99
6,COc1cc(/C=N/Nc2ncnc3c2cnn3C(C)C)ccc1O,1.55
7,Cc1ccc2c(c1)/C(=N/Nc1ccc(S(N)(=O)=O)cc1)C(=O)N2,0.21
8,OCc1ccc(-c2nc(-c3ccccn3)c(-c3ccc4c(c3)OCO4)[nH]2)cc1,3.45
9,CC(C)c1ccc(Nc2nccc(-c3cnn4ncccc34)n2)cc1,2.91
10,O=S(=O)(CCOCc1ccc(-c2ccc3ncnc(Nc4ccc(OCc5cccc(F)c5)c(Cl)c4)c3c2)o1)c1ccccc1,2.35
11,O=C1Nc2ccccc2/C1=C/Nc1ccc2[nH]c(=O)[nH]c2c1,5.48
12,CCCN1CCCC(c2ccc(Nc3nc(Nc4cc(F)ccc4C(N)=O)c4cc[nH]c4n3)c(OC)c2)C1 (stereo unspecified),95
13,CN(C)c1cc2c(Nc3ccc4c(cnn4Cc4ccccc4)c3)ncnc2cn1,1.81
14,CCS(=O)(=O)c1ccc(OC)c(Nc2nccc(N(C)c3ccc4c(C)n[nH]c4c3)n2)c1,7.51
15,CCn1c(-c2nonc2N)nc2c(C#CC(C)(C)O)nc(OCCNC)cc21,5.09
16,COc1cc(Nc2nccc(-c3cnn4ncccc34)n2)cc(OC)c1,4.41
